Data from PubChem BioAssay (NCATS).
Several values for one entry are separate records, joined by “and”; a condition that tells them apart may be missing. Equal entries are not always repeated. A number with no mark means an inactive call. Records with an inconclusive call do not appear. Where a call stands in place of a potency, no number is given. Activity calls are given as the source filed them. Unless noted, calls come from the whole dose curve; as a rule, active = well fitted curve in the direction sought with a large enough effect; inconclusive = small, poorly fitted or top-dose-only effect, or another doubt; inactive = no such curve, though single readings can be large; an effect the other way counts as inactive or inconclusive.

Columns and labels:
[1] = Cell Viability - Mesenchymal (AID 546);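 note: cells exposed to compound for 40 hours before reading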
How it was run: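 Human renal mesenchymal cells (glomerulus-derived), 1000 cells/well, 5 hr 37 °C pre-incubation; compound 40 hr, 37 °C; CellTiter-Glo, 20 min RT; luminescence; AC50 via Hill equation.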

[2] = Cellular Toxicity (caspase-3) SHSY5Y (AID 657)
How it was run: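 Luminescent Caspase-Glo 3/7 read-out, 1 hr room temperature, follows 16 hours of compound treatment of SH-SY5Y cells at 37 °C. Normalization: DMSO basal, 10 uM staurosporine as 100%; AC50 values from Hill-equation concentration-response fits.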

[3] = Cellular Toxicity (caspase-3) BJ (AID 658)
How it was run: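 qHTS, BJ fibroblasts, 1000 cells/well; 5 hr preincubation, 16 hr compound, 37 °C; Caspase-Glo 3/7 reagent, 1 hr RT; luminescence. DMSO = 0%, 10 uM staurosporine = 100%. Hill-equation AC50.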

[4] = Cellular Toxicity (caspase-3) MRC-5 (AID 659)
How it was run: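 MRC-5 fibroblasts, 1500/well; 16 h cpd, 37 °C; Caspase-Glo 3/7, 1 h RT; lumi read. Norm: DMSO = 0%, 10 uM staurosporine = 100%. Hill-fit AC50 from qHTS conc-response.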

[5] = Cellular Toxicity (caspase-3) Mesangial (AID 660);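 note: combined caspase 3 and 7 activity read by Caspase-Glo luminescence; cells exposed to compound for 16 h before the caspase read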
How it was run: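 AC50 values come from Hill-equation fits of caspase 3/7 activation, measured as Caspase-Glo luminescence in human glomerular mesangial cells exposed to compound for 16 h at 37 °C; 100% set by 100 uM tamoxifen.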

[6] = Cellular Toxicity (caspase-3) SK-N-SH (AID 661); note: potency is the fitted concentration of half-maximal effect
How it was run: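 Apoptosis readout in SK-N-SH neuroblastoma: Caspase-Glo 3/7 luminescence following 16 hr treatment in complete culture medium. Normalization used DMSO and 10 uM staurosporine controls.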

[7] = Cellular Toxicity (caspase-3) Hek293 (AID 664); settings: HEK293 caspase-3 activation, DMSO = 0%, 100 µM tamoxifen = 100%; at 92.2 µM (top of the series);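 note: cells exposed to compound for 16 h at 37 °C before readout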
How it was run: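 Apoptosis readout: Caspase-Glo 3/7 signal in human HEK293 cells following 16-hour compound incubation. Responses scaled between DMSO baseline and 100 uM tamoxifen.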

[8] = Cellular Toxicity (caspase-3) N2a (AID 665);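 note: compound exposure lasted 16 h at 37 °C before readout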
How it was run: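 Concentration-response qHTS: compound-induced caspase-3/7 luminescence in N2a cells (16 h, 37 °C), relative to DMSO and 10 uM staurosporine controls; AC50 obtained using the standard Hill equation.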

[9] = Cell Viability - LYMP1-002 - Assay at 16 hr (AID 948)
How it was run: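 ATP luminescence (CellTiter-Glo) was measured after 16 hr compound exposure at 37 C of 2500 lymphoblastoid LYMP1-002 cells per well. Concentration-response curves were fitted with the Hill equation to give AC50.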

[10] = MultiTox-Fluor Cytotoxicity Assay - LYMP1-003 - Dead Cells (AID 961); note: nearly all actives have a fitted effect of over 70% in size
How it was run: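 Human lymphoblastoid LYMP1-003 cells (2500/well) were treated with compounds for 16 hr at 37 C in complete medium. Dead-cell protease release was read by bis-AAF-R110 fluorescence (Ex/Em 485/520). AC50 came from Hill fits, normalized to DMSO and 15 uM tetraoctylammonium bromide.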

[11] = MultiTox-Fluor Cytotoxicity Assay - LYMP1-003 - Live Cells (AID 962);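 note: cytotoxic hits lower the live-cell protease signal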
How it was run: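 Human lymphoblastoid line LYMP1-003 in complete culture medium, treated 16 hr with titrated compounds. Viable cells quantified via cell-permeant GF-AFC substrate fluorescence; AC50 derived by Hill fitting.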

[12] = Cell Viability - LYMP1-003 - Assay at 24 hr (AID 963)
How it was run: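 The lymphoblastoid line was treated with titrated compounds for 24 hours, and viable cell number estimated from luciferase-based ATP luminescence.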

[13] = Cell Viability - LYMP2-013 (AID 970);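 note: cells exposed to compound for 24 h at 37 °C; nearly all actives have a fitted effect of over 55% in size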; note: potency is the fitted concentration of half-maximal effect
How it was run: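 In complete culture medium, human lymphoblastoid cells were dosed for 24 hr at 37 C, with tetraoctylammonium bromide (6.4pM to 92 uM) as positive control. Viability reflects luciferase-based ATP signal; AC50 derived from concentration-response curves.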

[14] = Cell Viability - LYMP2-007 (AID 979);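 note: cells exposed to compound for 24 h before reading; nearly all actives have a fitted effect of over 60% in size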; note: potency is the fitted concentration of half-maximal effect
How it was run: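 Measured via luciferase-based ATP quantitation: lymphoblastoid cells, 24 hr compound exposure at 37 C, AC50 from Hill fits.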

[15] = Cell Viability - LYMP2-008 (AID 980); note: nearly all actives have a fitted effect of over 60% in size; note: potency is the fitted concentration of half-maximal effect
How it was run: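 Measured: ATP-dependent luminescence, proportional to viable cell number, in human lymphoblastoid cells treated 24 hr with compound in complete culture medium. Values are AC50s from Hill-equation modelling of qHTS titrations.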

[16] = Cell Viability - LYMP2-014 (AID 983);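 note: cells exposed to compound for 24 h at 37 °C; nearly all actives have a fitted effect of over 50% in size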
How it was run: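 Quantitative HTS in lymphoblastoid cells: 24 hr compound exposure, then CellTiter-Glo ATP luminescence. Positive control was tetraoctylammonium bromide, 6.4pM to 92 uM.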

[17] = qHTS Assay for Identification of Small Molecule Inducers of Hypoxia Response (AID 2120; active = well fitted curve in the direction sought with a large enough effect in the signal ratio, with a control signal flat, not every such curve was filed as active; the % refers to the signal ratio)
How it was run: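 HRE-bla ME-180, 2500 cells/well, 0.5% dialyzed FBS medium; cpd titration, 17 h 37 degrees C; CCF4 2.5 h RT; Ex 405, Em 460/530 ratio -> %Activity, AC50.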

[18] = target: Peroxisome proliferator-activated receptor alpha (Homo sapiens) (UniProt Q07869); assay: qHTS assay for small molecule agonists of the peroxisome proliferator-activated receptor alpha (PPARalpha) signaling pathway (AID 651778); settings: PathHunter PPARalpha complementation, chemiluminescence, 6 h; active compounds read high
Sequence of Peroxisome proliferator-activated receptor alpha (Homo sapiens) (Q07869 whole entry, looked up, the tested form may be a part): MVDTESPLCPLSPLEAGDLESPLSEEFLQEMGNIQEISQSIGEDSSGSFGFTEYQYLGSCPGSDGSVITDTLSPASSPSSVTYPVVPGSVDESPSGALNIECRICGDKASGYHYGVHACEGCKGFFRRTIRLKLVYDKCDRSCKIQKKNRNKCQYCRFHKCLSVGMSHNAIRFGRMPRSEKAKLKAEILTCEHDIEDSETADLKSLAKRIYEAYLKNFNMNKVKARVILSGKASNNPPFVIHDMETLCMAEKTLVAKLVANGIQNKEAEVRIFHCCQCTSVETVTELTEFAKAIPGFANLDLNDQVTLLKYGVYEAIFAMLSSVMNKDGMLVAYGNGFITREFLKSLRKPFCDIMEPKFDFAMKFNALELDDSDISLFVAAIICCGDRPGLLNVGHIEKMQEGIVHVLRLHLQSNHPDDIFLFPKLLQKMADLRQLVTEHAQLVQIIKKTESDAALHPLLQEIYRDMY
How it was run: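 Enzyme-fragment complementation assay in which ligand-bound PPARalpha translocates and forms an active enzyme that generates chemiluminescence. Cells were plated overnight, exposed to compound for 6 hr at 37 C, and then given detection reagent for 60 min at room temperature.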

[19] = qHTS assay for small molecule agonists of the antioxidant response element (ARE) signaling pathway measured by Nrf2-dependant transcriptional activity - cell viability counter screen (AID 720653; active = well fitted curve in the direction sought with a large enough effect in the repeat runs; an effect the other way counts as inactive or inconclusive); settings: ARE-bla HepG2 viability, CellTiter-Glo ATP luminescence, 16 h; active compounds read low
How it was run: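 ARE-bla HepG2 cells treated with compounds for 16 h at 37C; this counter screen measures viability as intracellular ATP by CellTiter-Glo luminescence after 30 min at room temperature.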

[20] = qHTS assay for cell viability of the p53RE-bla HCT-116 cell line (AID 743292); note: nearly all actives have a fitted effect of over 55% in size; note: potency is the fitted concentration of half-maximal effect
How it was run: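 Compound-exposed HCT-116 (p53RE-bla) cells, 4,000 per well, were kept 16 h at 37 C following a 5 h preincubation. Cell number was estimated from total ATP by CellTiter-Glo luminescence read after 30 min at room temperature.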

Row | SMILES | Potency [1] | outcome [2] | outcome [3] | outcome [4] | outcome [5] | Potency [6] | caspase-3 activation [7] [%] | outcome [8] | outcome [9] | Potency [10] | outcome [11] | outcome [12] | Potency [13] | Potency [14] | Potency [15] | Potency [16] | Potency [17] | max response [18] | max response [19] | Potency [20]
1 | CCCCCOC(=O)c1ccccc1C(=O)OCCCCC | inactive | inactive | inactive | inactive | inactive | inactive | 3.92 | inactive | inactive | inactive | inactive | inactive | inactive | inactive | inactive | inactive | inactive | -4.34% and -0.557% | 0.29% and 4.72% | inactive
2 | CC(C)OS(C)(=O)=O | inactive | inactive | inactive | inactive | inactive | inactive | -0.589 | inactive | inactive | inactive | inactive | inactive | inactive | inactive | inactive | inactive | inactive | -9.26% | -6.13% | inactive
3 | Cc1cc(N=Nc2ccccc2C)ccc1N |  | inactive | inactive | inactive | inactive | inactive | -5.62 | inactive | inactive | inactive | inactive | inactive | inactive | inactive | inactive | inactive | inactive | -6.65% and -1.39% | -2.89% and 2.65% | inactive
4 | BrCC(Br)(Br)Br | inactive | inactive |  | inactive |  | 25.1 µM (active) | 7.98 | inactive | inactive | inactive | inactive | inactive | 25.1 µM (active) | 12.6 µM (active) | 39.8 µM (active) |  | inactive | -5.78% |  | inactive
5 | O=[N+]([O-])c1ccc(Cl)c(Cl)c1Cl | inactive | inactive | inactive | inactive | inactive | inactive | -0.669 | inactive | inactive | inactive | inactive | inactive | inactive | inactive | inactive | inactive | inactive | 10.7% | -7.85% | inactive
6 | O=[N+]([O-])c1ccc2c3c(cccc13)CC2 | inactive | inactive | inactive | inactive | inactive | inactive | 1.65 | inactive | inactive | inactive | inactive | inactive | inactive | inactive | inactive | inactive | inactive | -11.3% and -0.119% | 3.04% and 5.87% | inactive
7 | Clc1ccc(C(c2ccccc2Cl)C(Cl)(Cl)Cl)cc1 (stereo not given) | inactive | inactive | inactive | inactive | inactive | inactive |  | inactive | inactive | inactive | inactive | inactive | inactive | inactive | inactive | inactive | inactive | 3.12% | -11.9% and 2.81% | 50.1 µM (active)
8 | CN(C)c1ccc(N(C)C)cc1 | inactive | inactive | inactive | inactive | inactive | inactive | -1.04 | inactive | inactive | inactive | inactive | inactive |  |  |  |  | inactive | -4.1% | -11.4% | inactive
9 | ClC(Br)Br | inactive | inactive | inactive | inactive | inactive | inactive | -0.91 | inactive | inactive | inactive | inactive | inactive | inactive | inactive | inactive | inactive | inactive | -8.35% | 0.446% | inactive
10 | CC(C)[N+](=O)[O-] | inactive | inactive | inactive | inactive | inactive | inactive | -0.5 | inactive | inactive | inactive | inactive | inactive | inactive | inactive | inactive | inactive | inactive | -6.42% | 1.53% | inactive
11 | C=CC(=O)OC | inactive | inactive | inactive | inactive | inactive | inactive | 2 | inactive | inactive | inactive | inactive | inactive | inactive | inactive | inactive | inactive | inactive | -1.74% | 8.65% | inactive
12 | O=C(O)c1cccc(Cl)c1 | inactive | inactive | inactive | inactive | inactive | inactive | -0.358 | inactive | inactive | inactive | inactive | inactive | inactive | inactive | inactive | inactive | inactive | -1.81% | -8.47% | inactive
13 | N#CCCCCC#N | inactive | inactive | inactive | inactive | inactive | inactive | 0.323 | inactive | inactive | inactive | inactive | inactive | inactive | inactive | inactive | inactive | inactive | -1.89% | 5.3% | inactive
14 | Nc1ccc(Oc2ccc(N)cc2)cc1 | inactive | inactive | inactive | inactive | inactive | inactive | -2.14 | inactive | inactive | inactive | inactive | inactive | inactive | inactive | inactive | inactive | inactive | -1.7% and -2.66% | -2.21% and -13% | inactive
15 | CCC/C=N/O | inactive | inactive | inactive | inactive | inactive | inactive | -0.0645 | inactive | inactive | inactive | inactive | inactive | inactive | inactive | inactive | inactive | inactive | -3.79% | -12.8% | inactive
16 | C=CC(=O)OCC(CC)CCCC (stereo not given) | inactive | inactive | inactive | inactive | inactive | inactive | 2.19 | inactive | inactive | inactive | inactive | inactive | inactive | inactive | inactive | inactive | inactive | 4.79% and 0.332% | -8.13% and 5.16% | inactive
17 | Nc1cc(Cl)cc(C(=O)O)c1Cl | inactive | inactive | inactive | inactive | inactive | inactive | -1.19 | inactive | inactive | inactive | inactive | inactive | inactive | inactive | inactive | inactive | inactive | 9.46% and -1.59% | -8.07% and -24.7% | inactive
